20 compounds from the supplement of paper PMC13380429 can be followed below.

Each structure is given as a SMILES string. A number with no mark means an inactive call.

In the test the test system is Vero E6 infected with SARS-CoV-2. Briefly: inhibition of SARS-CoV-2 cytopathic effect; higher = more antiviral protection, active = above 15. The settings on record: 48 h.

With `CCOc1ccc(S(=O)(=O)O)c2cccnc12` [actinoquinol], the “inhibition of SARS-CoV-2 cytopathic effect” value (from here on “inhibition”) was 0.25% (1 nM); 0.94% (8.33 nM); 0.78% (100 nM); 1.14% (833.33 nM); -3.36% (10000 nM).
The matching figures for `C#CC1(OCC(O)CN2CCN(c3cccc(C(F)(F)F)c3)CC2)CCCCC1` (stereo not given) [terciprazine]: 0.45%, -1.84%, -0.67%, 3.5% and -3.3%.
Turning to `CCCCN1[C@@H]2CC[C@H]1C[C@@H](OC(c1ccc(F)cc1)c1ccc(F)cc1)C2`, the “inhibition” value by setting is: (1 nM) -4.04%; (8.33 nM) 0.46%; (100 nM) 3.9%; (833.33 nM) 2.41%; (10000 nM) 37% (active).
The matching figures for `CCCCCCCCCCCCCCOc1ccc(C(=O)O)o1`: -3.57%, 0.74%, 1.46%, -0.07% and 2.73%.
The matching figures for `C[N+]1(C)CCC(=C(c2ccccc2)c2ccccc2)CC1` [diphemanil]: -0.26%, -0.4%, -0.53%, 2.17% and 2.09%.
The matching figures for `N=C(N)NC(=N)NCCc1ccccc1` [phenformin]: -3.22%, 0.38%, -2.7%, -2.58% and -5.63%.
As for `CCN(CC)Cc1nccn1-c1ccc([N+](=O)[O-])cc1C(=O)c1ccccc1Cl` [nizofenone], the “inhibition” value was -1.17% (1 nM); 0.76% (8.33 nM); -0.2% (100 nM); 0.15% (833.33 nM); 1.83% (10000 nM).
The matching figures for `CC1(COc2ccc(CC3SC(=O)NC3=O)cc2)CCCCC1` (stereo not given) [ciglitazone]: -1.15%, -3.35%, -1.82%, 3.16% and 4.02%.
The matching figures for `Nc1nc(/C(=C/CC(=O)O)C(=O)N[C@@H]2C(=O)N3C(C(=O)O)=CCS[C@H]23)cs1` [ceftibuten]: 0.43%, 2.3%, 2.51%, 2.04% and 1.92%.
`COC(=O)N[C@@H](C)CNc1nccc(-c2cn(C(C)C)nc2-c2cc(Cl)cc(NS(C)(=O)=O)c2F)n1` [Encorafenib (LGX818)]: the “inhibition” value was 0.31% (1 nM); 0.31% (8.33 nM); 2.88% (100 nM); 6.46% (833.33 nM); -1.13% (10000 nM).
Consider `CNC(=O)Nc1ccc(-c2nc(N3CC4CCC(C3)O4)c3cnn(C4CCC5(CC4)OCCO5)c3n2)cc1`, for which the “inhibition” value is -1.21% (1 nM); 1.24% (8.33 nM); 0.34% (100 nM); -0.87% (833.33 nM); 9.1% (10000 nM).
The matching figures for `CCCc1ncc(C[n+]2ccccc2C)c(N)n1` [amprolium]: 7.17%, 1.36%, 4.43%, -0.09% and 0.03%.
Turning to `O=S(=O)(c1cccc2c(O)nccc12)N1CCCNCC1` [hydroxyfasudil], the “inhibition” value (1 nM) is -1.12%; the “inhibition” value (8.33 nM) is -1.29%; the “inhibition” value (100 nM) is -1.81%; the “inhibition” value (833.33 nM) is -2.35%; the “inhibition” value (10000 nM) was -0.71%.
The matching figures for `Nc1c(CC(=O)O)cccc1C(=O)c1ccccc1` [amfenac]: 0.42%, 0.91%, 1.2%, -0.82% and -2.19%.
The matching figures for `O=c1[nH]c2ccccc2c(=O)n1CCCN1CCN(c2ccccc2)CC1` [pelanserin]: 0.03%, 1.75%, -0.08%, 1.18% and 0.03%.
The matching figures for `OCC(CO)N[C@H]1C[C@](O)(CO)[C@@H](O)[C@H](O)[C@H]1O` [voglibose]: 0.63%, -8.33%, 1.72%, 2.63% and 2.03%.
On to `Oc1ccc2ccccc2c1` [beta-naphthol], for which the “inhibition” value (1 nM) was -0.51%; the “inhibition” value (8.33 nM) was -1.33%; the “inhibition” value (100 nM) was 2.24%; the “inhibition” value (833.33 nM) was 5.34%; the “inhibition” value (10000 nM) is 2.59%.
The matching figures for `N[C@@H](CSCCCO)C(=O)O` [fudosteine]: 0.08%, 1.3%, 0.76%, 1.15% and -1.74%.
Regarding `Cn1cc(C[C@@H](N)C(=O)O)c2ccccc21` [indoximod], the “inhibition” value by setting is: (1 nM) -3.51%; (8.33 nM) -2.58%; (100 nM) -2.33%; (833.33 nM) -1.85%; (10000 nM) -1.3%.
As to `CC1(C)O[C@@H]2C[C@H]3[C@@H]4CCC5=CC(=O)C=C[C@]5(C)[C@H]4[C@@H](O)C[C@]3(C)[C@]2(C(=O)CO)O1` [desonide], the “inhibition” value by setting is: (1 nM) 1.41%; (8.33 nM) 2.82%; (100 nM) 5.19%; (833.33 nM) 5.19%; (10000 nM) 1.37%.
